In the OligoGym collection:

What follows are sequences tested against SLC26A5 (assay: pooled miR-30 sensor sort-seq; sequence = guide strand). Settings: shRNA.
Further: reference of the scale not given here.

| Sequence | sensor-assay potency score (higher = more potent) |
| --- | --- |
| TTCTGCAACACAGCAACTGTAC | -0.438 |
| TATCATCTGGTACTAATCGAAC | -1.32 |
| TAGTCTTTCCTGGAGGACCGGA | -0.913 |
| TATACAAGTCGCTATTTGCATA | -1.73 |
| TTAATGAGGCCAAACAACCTGC | -0.462 |
| TTGCATAGTAAATTGGTGCATT | -0.361 |
| TTTCGTTTTAATGCATTGCTAT | -0.563 |
| TAACATTCTGCAACACAGCAAC | -0.753 |
| TTGTGTGTAGTCTTTCCTGGAG | -0.0771 |
| TAAATCTTTGCATTTCCTCAGG | -0.693 |
| TTGTCCTTTGTGTGTAGTCTTT | -0.811 |
| TTTCCAAGGACTTTGTAGCTTG | -0.312 |

The sequences below were run against SLC26A8 in the same assay as above. Settings: shRNA.

| Sequence | sensor-assay potency score (higher = more potent) |
| --- | --- |
| AATCGATACATACACATCCATT | -1.59 |
| TTTTATATCTTGAATTGTCATT | -1.25 |
| TTAGGTAGTAAACATTTACAAA | -1.21 |
| TTATCCTGGATAATAGTCCTAG | -0.541 |
| TGAATTGTCATTCTTGTCTGTT | -0.0701 |
| TTTATTTTCAAATCGCTCTGTG | 0.487 |
| TTGAATTGTCATTCTTGTCTGT | 0.809 |
| TTGATTTTTCTGAGACACGGAC | -0.723 |
| TTGAGCTTCATCTCTTTGGAGA | -0.991 |
| TTTACAAATGTAATTGAGCTGC | -0.345 |
| TAATCGATACATACACATCCAT | -0.25 |
| TAGTCCTAGCAATAGCACCAGT | -1.08 |
